RBX1-CUL1 inh: blocks human RBX1-Cullin-1 di-ubiquitin formation; inhibition, % at 10 µM; in vitro K48 di-Ub FRET, acceptor:donor ratio, 45 min; 0.6% of 140,000 active; P62877+Q13616; in the data active = inhibition above about 25%
An asterisk follows results filed as active. This excerpt belongs to a sample that is enriched for hits.

SMILES | RBX1-CUL1 inh
CCCN1CCN(C(=O)c2cc(Br)ccc2Cl)CC1 | -6
Cc1ccc(-c2nnc(SCC(=O)OC3CCCCC3)n2-c2ccccc2)cc1 | -5
O=C1NN(c2ccccc2)C(=O)/C1=C/c1cc(Br)ccc1OCc1c(Cl)cccc1Cl | -1
O=C(Nc1nc2ccccc2s1)C(C(F)(F)F)C(F)(F)F | 74*
Cc1ccc(CNc2ccc(C(=O)N3CCC(Oc4cccnc4)CC3)cn2)o1 | 6
Cc1ccc(C(=O)C2C(=O)C(=O)N(c3cccc(C(=O)O)c3)C2c2ccccc2[N+](=O)[O-])cc1 (stereo unspecified) | -7
C#CCOc1ccc(/C=C2\C(=O)N(c3cccc(F)c3)N=C2C)cc1OC | 31*
CC(=O)c1cccc2c1N=C(C1Nc3c(C(C)=O)cccc3C1=O)C2=O (stereo unspecified) | -12
N#Cc1ccccc1-c1ccc(/C=C2/SC(=O)NC2=O)o1 | -3
O=C(Nc1sc2c(c1CN1CCN(C(=O)c3ccco3)CC1)CCCC2)c1ccc(F)cc1 | 6
OC(COc1cccc(CNC2CCOCC2)c1)CN1CCc2ccccc2C1 (stereo unspecified) | 3
CN1CCC(N2CCCC(NC(=O)C3=CCCC3)C2)CC1 (stereo unspecified) | 12
CCN=C1CC=CC=C(C(=O)/C=C/c2ccc(Cl)cc2Cl)C1=O | 4
COc1ccc(/C=C2/C(=O)NN(c3ccc(I)cc3)C2=O)cc1 | 2
Cc1nn(C)c(C)c1CCC(=O)NCc1nc(-c2ccc(NC(=O)Cc3ccccc3)cc2)oc1C | 39*
CCN=C1CC=CC=C(C(=O)/C=C/c2cccc(Cl)c2Cl)C1=O | 38*
Cc1ccc2nc3c(cc(C(=O)NC4CCCCC4)n3C)c(=O)n2c1 | 2
CCOCCOC(=O)COc1ccc2c(=O)c(Oc3ccc4ccccc4c3)c(C(F)(F)F)oc2c1 | -4
O=[N+]([O-])c1ccc(O)c(C=Nc2cc(Cl)cc(Cl)c2)c1 | -5
CN(C)C(=O)CCC(=O)N1CCCC(CCc2cccc(C(F)(F)F)c2)C1 (stereo unspecified) | 4
Cc1cc(CNC(=O)Nc2nnc(CCc3ccccc3)s2)n[nH]1 | 13
CN1C(=O)C(O)(CC(=O)c2ccc(Cl)s2)c2ccccc21 (stereo unspecified) | 1
Cc1ccc(CSc2nnc(N3C(=O)C(=O)C(C(=O)c4cc5ccccc5o4)C3c3ccc(OCc4ccccc4)cc3)s2)cc1 (stereo unspecified) | 47*
CCc1ccc(CN(C)Cc2cnc(S(=O)(=O)CC)n2CCOC)cc1 | -8
O=C1NC(=S)N=C1Cc1ccc(OCc2cccc(C(=O)O)c2)cc1 | 26*
SMILES | RBX1-CUL1 inh
CN(C)c1ccccc1/C=C1\Oc2ccccc2C1=O | 27*
O=C1N(Cc2cccc(F)c2F)CCCC1(O)CNCC1CCCCC1 (stereo unspecified) | 11
CN1C(=O)C(C(=O)/C=C/c2ccccc2)C(=O)N(C)C1=O | 0
O=C1/C(=C/c2ccc(Cl)cc2)COc2ccc3ccccc3c21 | 15
CC(C)C(=O)Nc1ccc(N2CCCCC2)c(F)c1 | -4
O=C(N=C(C(=O)N1CCOCC1)C(Sc1ncccn1)c1ccccc1)c1ccccc1 (stereo unspecified) | -4
Clc1ccc(-c2ccncn2)cc1Cl | 7
CCc1ccc(C2c3c(n[nH]c3C(C)C)OC(=N)C2C#N)cc1 (stereo unspecified) | -6
O=C1NN(c2ccccc2)C(=O)/C1=C/c1ccccc1 | 5
Clc1ccc(C2=NCCn3cccc32)cc1Cl | -3
Cc1ccc(-n2c(-c3ccccc3)cc(-c3ccccc3)nc2=O)cc1 | -10
O=[N+]([O-])c1sccc1-c1ccsc1 | 29*
N#CC1=C2Sc3ccccc3N2C(=N)C(C#N)C1 (stereo unspecified) | 9
O=S(=O)(c1ccc2ccccc2c1)N1CCSC1c1ccc(Cl)cc1Cl (stereo unspecified) | 4
CCOC(=O)c1c2c(n(Cc3ccccc3)c1C)C(=O)c1ccc(Br)cc1-2 | 2
Cc1ncc(CN2CCCC(Nc3ccc(F)c(F)c3)C2)s1 (stereo unspecified) | -5
O=C1NN(c2ccc(I)cc2)C(=O)/C1=C\c1ccc(O)c(O)c1 | 106*
O=C(O)c1cccc(-c2ccc(CNC3CCCC3)o2)c1 | -6
O=C1NN(c2ccccc2)C(=O)/C1=C/c1cc(Cl)cc(Cl)c1OCCCOc1ccc(Cl)cc1 | 11
O=C(CC1CCS(=O)(=O)C1)N=C1CCC=NC1=O (stereo unspecified) | 4
Cc1cc(/C=C2\C(=O)NC(=S)N(c3ccc(Cl)cc3)C2=O)c(C)n1-c1sc2c(c1C(=O)Nc1ccccc1)CCCC2 | 41*

Screens from PubChem.
